# Compound activity (PubChem)
# Shown are actives, neighbours in structure and some others; about 5.7% of the full set was active somewhere.
# DAX1 inh-1: DAX1 (NR0B1) inhibitors on StAR promoter, primary screen, cell-based, luminescence, SF-1 (NR5A1), full-length DAX-1 | HEK293T StAR-luciferase reporter, SF-1/DAX-1 repression relief | inhibition, % at 6.8 µM | 370,000 tested, 1.1% active | AID 652010, 2013;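 active = inhibition above the mean over all tested compounds plus 3 SD, cut at about 3.6% in these data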;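 note: higher inhibition means more luminescence from relief of DAX-1 repression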
# hgDAF-12 ag: H. glycines DAF-12 receptor agonists, primary screen, cell-based, luminescence, HEK293, GAL4 fusion, UAS-luciferase; activation, % at 6.8 µM; Nuclear hormone receptor DAF-12 (Heterodera glycines), GAL4 fusion; HEK293 GAL4-hgDAF12 UAS-luciferase reporter, agonist luminescence; normalized to butyrate control; 370,000 tested, 1.8% active;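 active = activation above a cutoff set at the mean of all screened compounds plus 3 SD, cut at about 10% in these data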
# DAX1 inh-2: DAX1 (NR0B1) inhibitors, primary screen, cell-based, HEK293, Gal4-DAX1, luciferase luminescence | 340,000 tested, 0.99% active | HEK293 Gal4-DAX1 luciferase reporter | Nuclear receptor subfamily 0 group B member 1 (Homo sapiens), P51843 | AID 504766, 2011 | inhibition, % at 6.75 µM;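 active = inhibition above the mean over all tested compounds plus 3 SD, cut at about 4.2% in these data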;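 note: inhibition shows as a rise in luminescence from relieved DAX1 repression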
# Target sequence (P51843 207-470 limits assumed): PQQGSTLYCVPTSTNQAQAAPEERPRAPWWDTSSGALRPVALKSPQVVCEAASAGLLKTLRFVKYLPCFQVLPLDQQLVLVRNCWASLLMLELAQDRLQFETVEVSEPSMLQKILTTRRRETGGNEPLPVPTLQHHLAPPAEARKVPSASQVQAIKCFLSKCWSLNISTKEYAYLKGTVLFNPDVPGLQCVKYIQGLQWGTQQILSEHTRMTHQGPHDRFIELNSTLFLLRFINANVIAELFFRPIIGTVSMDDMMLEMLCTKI
# hcDAF-12 act: H. contortus DAF-12 nuclear receptor activators, primary screen, cell-based, luminescence, HEK293, lit1-tk-luc reporter; AID 652067, 2013; HEK293 hcDAF-12 lit1-tk-luc reporter; 0% DMSO, 100% Δ7-dafachronic acid; activation, % at 6.8 µM; 370,000 tested, 1.4% active;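 active = activation above the mean of all tested compounds plus 3 SD, cut at about 5.5% in these data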
# AHR activator: AHR activators, primary screen, cell-based, luminescence, luciferase reporter, human | AHR-responsive luciferase reporter cells | activation, % at 5 µM | 320,000 tested, 2.5% active | AID 2796, 2010; in the data active = activation above about 47%
# ssDAF-12 act: S. stercoralis DAF-12 nuclear receptor activators, primary screen, cell-based, luminescence, HEK293, GRIP1 co-expression, lit1-tk-luc | Nuclear hormone receptor DAF-12 (Strongyloides stercoralis) | HEK293 ssDAF-12/GRIP1 lit1-tk-luc reporter; % of 3 µM dafachronic acid response | activation, % at 6.8 µM | 370,000 tested, 1% active;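 active = activation above the mean over all tested compounds plus 3 SD, cut at about 0.9% in these data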
# Numbers stand for hits; 0 = inactive; - = not tested or not shown.
SMILES,DAX1 inh-1,hgDAF-12 ag,DAX1 inh-2,hcDAF-12 act,AHR activator,ssDAF-12 act
CC(C)c1ccc2oc(-c3cc(N)ccc3O)nc2c1,0,0,0,0,70,0
CCOc1ccccc1NCN1C(=O)c2ccccc2C1=O,0,0,0,0,-,0
COc1cc(NC(=O)C2CCCCC2)c(OC)cc1NC(=O)c1ccccc1,0,0,0,0,54,0
CC(=O)n1cc(Nc2ccccc2C(=O)O)c2ccccc21,0,0,0,0,0,0.9
Cc1ccc(CNC(=O)Nc2ccccc2)c(C)c1,0,13,0,0,0,0
COc1ccc(-c2nn(-c3ccccc3)cc2/C=N/Nc2ccc3ccccc3n2)cc1OC,0,0,0,0,48.9,0
O=C(Nc1ccc(Cl)cc1)Nc1ccccc1CC[N+](=O)[O-],0,0,0,0,67,0
c1ccc2c(c1)nnn2-c1ncnc2sccc12,0,0,0,0,0,0
COc1ccc(-c2cc3nc(C)cc(-c4ccc(OC)cc4)n3n2)cc1,0,0,0,0,0,0
O=C(N/N=C/c1c[nH]c2ccccc12)c1ccc(Cl)cc1,0,0,0,0,0,0
CCOC(=O)c1ccc(NC(=S)NCCc2ccccc2F)cc1,0,0,0,0,0,0
O=C1NC(=Nc2ccccc2)SC1Cc1cccc(Cl)c1Cl (configuration not stated),0,0,0,0,0,0
CCOC(=O)N1CCN(C(=O)CSCC(=O)Nc2nc(-c3ccc4c(c3)OCO4)cs2)CC1,-,-,0,-,63,-
CN(C)C(CNC(=O)c1ccc2ccccc2n1)c1ccccc1 (configuration not stated),0,0,0,0,0,0
COc1ccccc1CNC(=O)COC(=O)Cc1c[nH]c2ccccc12,0,0,0,0,0,0
O=C(CC(=O)N/N=C/c1cccs1)NCc1ccccc1,0,0,0,0,0,0
O=C(CSc1nnc2ccc(-c3cccnc3)nn12)Nc1cccc(F)c1,0,0,0,0,-,0
O=C(CSc1nc2ccccc2o1)NCc1n[nH]c(=O)c2ccccc12,0,0,0,6.2,0,0
Cc1cc(N2CCCCCC2)nc2ccccc12,0,0,0,0,0,0
CCCCNc1nnc(SCC(=O)N2CCN(S(=O)(=O)c3ccc4ccccc4c3)CC2)s1,0,0,0,0,0,0
COCCNC(=O)c1cc2c3ccccc3n(C)c2s1,0,0,0,0,49,0
CCC(=O)Nc1cccc(NC(=O)CSc2nnc(C3CC3)n2C)c1,0,0,0,0,0,0
O=Cc1cccn1-c1cccnc1,0,0,0,0,0,0
COc1cc(C(C[N+](=O)[O-])c2c(C)cc3ccccn23)ccc1O (configuration not stated),0,0,4.4,0,0,0
O=C(CCCN1C(=O)c2ccccc2C1=O)Nc1nc2ccccc2[nH]1,0,0,4.8,0,0,0
SMILES,DAX1 inh-1,hgDAF-12 ag,DAX1 inh-2,hcDAF-12 act,AHR activator,ssDAF-12 act
CCOc1ccc(NC(=O)CN(C)C(=O)c2cc(S(=O)(=O)N3CCCCCC3)ccc2OC)cc1OCC,3.9,0,0,0,0,0
CC(=O)Nc1cccc(Nc2nc(-c3ccccc3)nc3ccccc23)c1,0,0,0,0,62,0
CC(C)(C)NNC(=S)Nc1cccc(C(F)(F)F)c1,0,0,0,0,0,0
O=C(NC(=S)Nc1ccccc1N1CCCC1)c1cccs1,0,0,0,5.7,51,0
CS(=O)(=O)N(CC(=O)N1CCCCC1)Cc1ccccc1,0,0,5.0,0,0,0
CCN(CC)c1ccc(NC(=S)Nc2ccc(F)cc2)cc1,0,12,0,0,-,0
COc1ccc(C(=O)c2ccc([N+](=O)[O-])cc2)c(OC)c1OC,0,0,0,0,-,0
COc1ccc(/C=C/C(=O)NC(=S)N2CCN(c3ccccc3OC)CC2)cc1,0,0,5.5,0,0,0
O=C(Oc1ccc(-c2cnc3ccccc3n2)cc1)c1ccco1,0,0,0,5.6,0,0
O=C(COc1ccc2c(c1)OCO2)NC12CC3CC(CC(C3)C1)C2,0,0,0,0,55,0
COc1ccc2[nH]c(=O)c(CN(Cc3cccs3)C(=S)NCC3CCCO3)cc2c1 (configuration not stated),0,0,0,0,0,0
Cc1cccc(NS(=O)(=O)c2ccc(OCC(=O)N3CCCC3)cc2)c1,0,0,0,0,0,0
COCCCn1c(SCC(=O)Nc2ccccc2F)nnc1-c1ccoc1C,0,0,0,0,0,0
COc1cccc(/C(N)=N/OC(=O)Cc2ccccc2[N+](=O)[O-])c1,0,0,4.7,0,60,0
Cc1nn(-c2ccccc2)c2nc(-c3ccncc3)cc(C(=O)NCc3ccco3)c12,0,0,0,0,65.4,0
COC(=O)c1cc2c(c3c4cc(F)ccc4n(S(=O)(=O)c4ccc(C)cc4)c13)C(=O)N(Cc1ccc(C(F)(F)F)cc1)C2,0,0,-,0,-,0
COc1ccc(C(=O)N[C@H](C(=O)Nc2nc3ccccc3[nH]2)C(C)C)cc1,0,13,0,0,0,0
Cc1cc(C)c(S(=O)(=O)NCc2csc(C)n2)c(C)c1,0,0,0,0,-,0
CCn1c(C)nc2cc(C(=O)N=Nc3c(O)[nH]c4c(C)cc(C)cc34)ccc21,0,0,-,0,0,0
O=C(CSc1nc2ccccc2[nH]1)NC(=O)NCc1ccco1,0,0,0,0,0,0
Cc1ccc2oc(-c3cccc(NC(=O)c4ccccn4)c3)nc2c1,0,0,0,0,0,0
O=C(COc1ccccc1)Nc1ccccc1F,0,0,0,0,0,0
Cc1[nH]n(-c2ccccc2)c(=O)c1C=NC1CCCCC1,0,0,0,0,0,0
Cc1cc(C)n2cc(CSc3nc4ccccc4s3)nc2n1,0,0,0,5.7,0,0
CCn1c(SCC(=O)Nc2cc(C)on2)nc2sc3c(c2c1=O)CCCC3,0,0,0,0,0,0
C(=N\N=C\c1ccccc1)/c1ccccc1,0,0,5.0,0,0,0
O=[N+]([O-])c1ccccc1NCc1c(O)ccc2ccccc12,0,0,0,6.3,0,1.6
Brc1ccc(-c2nnc3sc(CN4CCN(c5ccccc5)CC4)cn23)cc1,-,-,0,-,0,-
Fc1ccccc1-c1nc(-c2ccncc2)no1,0,0,4.8,0,0,1.1
